Bioassay records: PubChem, The Scripps Research Institute Molecular Screening Center
GPR151 activ – activators of human GPR151 | Q8TDV0 | PathHunter beta-arrestin GPR151 cells, luminescence | activation, % at 11.2 µM | actives 1% (n = 650,000) | AID 1508602; in the data active = activation above about 4.9%;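 note: 0% = median of compound wells and 100% = cells with positive control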
TEAD-YAP inh – TEAD-YAP interaction inhibition; actives 1.4% (n = 640,000); inhibition, % at 9.12 µM; HEK-TIYL cells, TEAD-Gal4/YAP UAS-luciferase luminescence; in the data active = inhibition above about 32%;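 note: 0% = median of test compound wells and 100% = reference inhibitor wells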
FBW7 activator – activators of human E3 ligase FBW7; Q969H0; AlphaScreen FBW7–phospho-cyclin E peptide binding, activator screen; normalized activity (activation), % at 26.1 µM; actives 0.13% (n = 650,000); in the data active = normalized activity above about 1.9%;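 note: purified mutant Fbw7 with reduced substrate affinity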
Target sequence (Q969H0 whole entry, looked up): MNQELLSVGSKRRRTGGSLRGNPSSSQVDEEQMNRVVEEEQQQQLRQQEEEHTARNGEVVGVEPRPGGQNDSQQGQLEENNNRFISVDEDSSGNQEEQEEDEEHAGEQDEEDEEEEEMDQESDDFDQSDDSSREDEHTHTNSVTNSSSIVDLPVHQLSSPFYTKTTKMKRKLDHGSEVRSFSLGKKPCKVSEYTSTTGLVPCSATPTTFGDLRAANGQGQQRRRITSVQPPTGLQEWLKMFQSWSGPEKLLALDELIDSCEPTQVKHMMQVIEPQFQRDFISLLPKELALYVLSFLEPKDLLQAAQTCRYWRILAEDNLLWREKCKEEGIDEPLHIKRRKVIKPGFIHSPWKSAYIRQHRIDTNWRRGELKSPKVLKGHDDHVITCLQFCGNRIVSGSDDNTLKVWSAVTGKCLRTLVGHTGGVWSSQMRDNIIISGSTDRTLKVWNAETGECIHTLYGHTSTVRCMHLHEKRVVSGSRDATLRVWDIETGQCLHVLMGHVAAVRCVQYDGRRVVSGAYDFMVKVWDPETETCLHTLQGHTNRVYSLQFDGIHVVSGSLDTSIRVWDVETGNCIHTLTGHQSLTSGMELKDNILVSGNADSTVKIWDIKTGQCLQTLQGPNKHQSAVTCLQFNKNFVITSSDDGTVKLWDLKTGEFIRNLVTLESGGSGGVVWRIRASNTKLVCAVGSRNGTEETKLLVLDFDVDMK
MITF primary – inhibitors of human MITF. AID 1259374. AlphaScreen MITF homodimerization, bead proximity signal. inhibition, % at 2.6 µM. O75030. actives 0.91% (n = 650,000); in the data active = inhibition above about 50%;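 note: 0% = vehicle wells with protein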
Numbers without * were called inactive. An excerpt weighted towards active compounds, which were near 3.4% of everything screened.

SMILES | GPR151 activ | TEAD-YAP inh | FBW7 activator | MITF primary
Nc1cccc(-c2nc(NCCO)c3ncn(-c4ccsc4)c3n2)c1 | -2 | 63* | 0 | 10
CCCCN1C=CC(=C2C(=O)c3ccccc3C2=O)C=C1 | -8 | 96* | 1 | 18
N#Cc1c(NC(=O)c2cccnc2Cl)oc(-c2ccco2)c1-c1ccco1 | 0 | 0 | 0 | 22
CCc1cccc(C)c1NC(=O)COc1ccc(C#N)cc1 | -2 | -8 | 0 | -26
COCCCNC(=O)C(C)Oc1cccc(Cl)c1 (configuration not stated) | -1 | -2 | 0 | 8
Cc1cc(OCCCN2CCOCC2)ccc1C(C)C | -1 | -17 | 0 | 18
COc1ccc(Cn2nnnc2C(C(C)C)N2CCC(O)CC2)cc1 (configuration not stated) | 0 | -1 | 0 | 3
COC(=O)c1ccc(-c2nc3cc(NC(C)=O)c(N)cc3o2)cc1 | -1 | -1 | 0 | 5
Cc1cc(/C=C2\C(=O)NC(=S)N(c3ccc(F)cc3)C2=O)c(C)n1-c1cccnc1 | -2 | 0 | 0 | 110*
COc1cccc(-c2cc(C(=O)Nc3cc(OC)c(OC)c(OC)c3)on2)c1 | 0 | 42* | 0 | 4
CCCNc1ccnc2c(-c3cccc(/C=C/C(=O)O)c3)cnn12 | -1 | 64* | 0 | -19
O=C(Nc1ccc(Br)cc1)c1ccc(F)c(S(=O)(=O)NCc2cccs2)c1 | 0 | 60* | 0 | 7
Cc1nc(Cl)c(C(=O)NCc2ccccc2)c(C)c1Cl | -1 | 1 | 0 | -5
CCC(=O)NC(c1ccco1)c1ccc2cccnc2c1O (configuration not stated) | -2 | 27 | -2 | 70*
CC(=O)c1cccc(NC(=O)CCl)c1 | 1 | 99* | 0 | -4
COc1cc(Nc2nc(Nc3ccc(NC(C)=O)cc3)c3ncn(-c4ccccc4)c3n2)cc(OC)c1OC | -2 | 39* | 0 | -9
CCOc1ccc2nc(N3CCCN(Cc4nc5ccccc5[nH]4)CC3)nc(C)c2c1 | 1 | -14 | 0 | 1
O=C(c1cc(COc2cccc3cnccc23)on1)N1CCN(C(=O)c2cccs2)CC1 | 3 | 43* | 0 | 0
c1ccc(Nc2nc(N3CCC(N4CCOCC4)CC3)nc3c2ncn3-c2ccsc2)cc1 | 0 | 33* | 0 | 11
CC(C)(C)c1cc(/C=C(\C#N)C(N)=S)cc(C(C)(C)C)c1O | 3 | 47* | 0 | -2
CCc1ccc(-c2cc(C(=O)Nn3cnnc3)c3ccccc3n2)cc1 | -3 | 82* | 0 | 7
COc1cccc(Nc2nnc(SCC(=O)NNC(=O)c3ccccn3)s2)c1 | 0 | 79* | -1 | 11
O=C(NNC(=O)C1c2ccccc2Oc2ccccc21)Nc1ccc2c(c1)OCO2 | 2 | 61* | 0 | -10
CCOC(=O)c1sc2nc(C)nc(NCc3cccs3)c2c1C | 2 | -26 | 0 | -5
Oc1c(C(c2ccccn2)N2CCCC2)ccc2cccnc12 (configuration not stated) | 2 | 67* | 0 | 107*
SMILES | GPR151 activ | TEAD-YAP inh | FBW7 activator | MITF primary
O=C(/C=C/c1cccc([N+](=O)[O-])c1)Nn1c(-c2cccc(Cl)c2)nc2ccccc2c1=O | -1 | 6 | 1 | 8
Cc1nc2ccc([N+](=O)[O-])cc2c(=O)[nH]1 | 0 | 3 | 1 | 23
COC(=O)c1ccc(C)c(NS(=O)(=O)c2ccc(OC)cc2)c1 | -1 | 66* | 0 | 5
CC(C)(C)NC(=O)NC(=O)COc1ccccc1C#N | -2 | 40* | 0 | 1
CCOc1ccc(/C(O)=C2\C(=O)C(=O)N(c3nnc(C)s3)C2c2cccc(Oc3ccccc3)c2)cc1 (configuration not stated) | 0 | 10 | 0 | 24
Cc1cc(NC(=O)CN2c3ccccc3CC2C)no1 (configuration not stated) | 0 | -6 | 0 | -6
O=C1CC(c2ccc(Br)cc2)=NO1 | 0 | -8 | 0 | 19
C/C(=N/NC(=O)c1ccc(O)c(O)c1)c1ccc(C)cc1 | -1 | -9 | 0 | 7
Oc1cccc2ccc(/C=C/c3ccccc3)nc12 | -7 | 32* | 0 | 2
Cc1nc2c(C)cccn2c1C(=O)NCc1cccc(Cl)c1 | 0 | -9 | 0 | 3
O=S1(=O)C=CC(Nc2cccc3ccccc23)C1 (configuration not stated) | -1 | 33* | 0 | -8
